# Positions count from the first letter of the chain named. Whole data set: some 16,000 sequences, median “ka relative to ugcaugu” near 0.096, cut for the highest 2% near 0.35. Shown is part of a subset that was picked to be rich in the highest values.
# T1: RBFOX1 RRM RbFoxmut (Fox-RRM*) (Homo sapiens, UniProt Q9NWB1 109-208, R118D;E147R;N151S;E152T)
# T1 sequence: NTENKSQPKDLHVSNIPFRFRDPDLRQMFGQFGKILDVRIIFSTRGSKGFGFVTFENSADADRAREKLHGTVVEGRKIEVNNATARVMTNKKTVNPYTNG
# B1: GAUUAAU (DNA:RNA)
# RNA: GGGAGACCGGAAUUCAGAUUGUCCGAUUAAUUUAAAUCCCGUCGUAGCCACCA
# DNA 1: CAATCTGAATTCCGGTCTCCC
# DNA 2: TGGTGGCTACGACGGGATT
# B2: UUGCUUC (DNA:RNA)
# RNA: GGGAGACCGGAAUUCAGAUUGUCCUUGCUUCUUAAAUCCCGUCGUAGCCACCA
# DNA 1: CAATCTGAATTCCGGTCTCCC
# DNA 2: TGGTGGCTACGACGGGATT
# B3: AGAGUCA (DNA:RNA)
# RNA: B2 RNA with U25A, U26G, G27A, C28G, U30C, C31A
# DNA 1: CAATCTGAATTCCGGTCTCCC
# DNA 2: TGGTGGCTACGACGGGATT
# B4: UCCAGUA (DNA:RNA)
# RNA: B2 RNA with U26C, G27C, C28A, U29G, C31A
# DNA 1: CAATCTGAATTCCGGTCTCCC
# DNA 2: TGGTGGCTACGACGGGATT
# B5: GACCGUC (DNA:RNA)
# RNA: B2 RNA with U25G, U26A, G27C, U29G
# DNA 1: CAATCTGAATTCCGGTCTCCC
# DNA 2: TGGTGGCTACGACGGGATT
# B6: GAAUGUC (DNA:RNA)
# RNA: B1 RNA with U27A, A29G, A30U, U31C
# DNA 1: CAATCTGAATTCCGGTCTCCC
# DNA 2: TGGTGGCTACGACGGGATT
# B7: GAAAAUG (DNA:RNA)
# RNA: B1 RNA with U27A, U28A, A30U, U31G
# DNA 1: CAATCTGAATTCCGGTCTCCC
# DNA 2: TGGTGGCTACGACGGGATT
# B8: AAAGCCU (DNA:RNA)
# RNA: B1 RNA with G25A, U27A, U28G, A29C, A30C
# DNA 1: CAATCTGAATTCCGGTCTCCC
# DNA 2: TGGTGGCTACGACGGGATT
# B9: CUAUCCC (DNA:RNA)
# RNA: B2 RNA with U25C, G27A, C28U, U29C, U30C
# DNA 1: CAATCTGAATTCCGGTCTCCC
# DNA 2: TGGTGGCTACGACGGGATT
# Molecular target: T1, RBFOX1 RRM RbFoxmut (Fox-RRM*)
# Assay: EMSA; HiTS-Eq, 1 nM pool, 10 min; buffer printed only for the single-RNA assays: 10 mM Tris pH 7.5, 150 mM NaCl, 3.4 mM EDTA, 0.001% NP-40, 30 C
# Settings: tags: His6 N-terminal (pET28a); label: 5' 32P
# Summary of the method: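 Purified RbFox RRM (wild type or mutant) was equilibrated for 10 min in 50 µL with 1 nM of a 5′-radiolabelled pool of RNA with 7 randomized nucleotides, its flanks annealed to DNA oligonucleotides, across increasing protein concentrations. Free RNA was separated by 8% native PAGE, excised, reverse-transcribed, PCR-barcoded and sequenced on an Illumina HiSeq 2500. Relative association constants came from read-count changes of each variant against the control reaction, normalised to the cognate motif.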
row,Binder,binding signal
1,B1,0.0998 KA relative to UGCAUGU
2,B2,0.157 KA relative to UGCAUGU
3,B3,0.106 KA relative to UGCAUGU
4,B4,0.135 KA relative to UGCAUGU
5,B5,0.0863 KA relative to UGCAUGU
6,B6,0.55 KA relative to UGCAUGU
7,B7,0.1 KA relative to UGCAUGU
8,B8,0.0705 KA relative to UGCAUGU
9,B9,0.0664 KA relative to UGCAUGU

# — article PMC9911399, “Two distinct binding modes provide the RNA-binding protein RbFox with extraordinary sequence specificity”
